Results reported in the supplement of paper PMC3334620.
In all, about 33,000 sequences were measured (“E-score (-0.5 to 0.5)”: median about -0.016, highest 2% from about 0.3 on). For the sample, the highest values were picked, then their nearest neighbours and some sequences at random.

Target: T1, Yer184c (UniProt P39961)
T1 sequence: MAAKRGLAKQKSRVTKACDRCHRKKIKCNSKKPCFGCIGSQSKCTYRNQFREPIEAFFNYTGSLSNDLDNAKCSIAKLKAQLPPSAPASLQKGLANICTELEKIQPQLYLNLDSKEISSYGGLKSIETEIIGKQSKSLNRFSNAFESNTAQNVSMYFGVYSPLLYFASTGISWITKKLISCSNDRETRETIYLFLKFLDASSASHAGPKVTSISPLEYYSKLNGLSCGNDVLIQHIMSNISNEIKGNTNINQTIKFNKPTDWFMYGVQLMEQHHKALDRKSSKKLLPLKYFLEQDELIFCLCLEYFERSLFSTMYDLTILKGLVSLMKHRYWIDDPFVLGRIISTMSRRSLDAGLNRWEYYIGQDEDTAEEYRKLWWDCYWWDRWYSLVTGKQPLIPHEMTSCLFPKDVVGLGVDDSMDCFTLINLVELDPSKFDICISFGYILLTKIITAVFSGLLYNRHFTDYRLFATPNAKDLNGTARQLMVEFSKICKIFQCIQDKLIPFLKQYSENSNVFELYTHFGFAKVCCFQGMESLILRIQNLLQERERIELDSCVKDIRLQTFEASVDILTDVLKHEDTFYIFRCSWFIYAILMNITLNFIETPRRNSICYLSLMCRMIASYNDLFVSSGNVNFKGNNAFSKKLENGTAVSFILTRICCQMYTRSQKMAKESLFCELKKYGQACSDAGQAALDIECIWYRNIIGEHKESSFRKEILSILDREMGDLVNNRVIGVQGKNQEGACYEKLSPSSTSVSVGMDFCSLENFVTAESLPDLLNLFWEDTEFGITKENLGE
Experiment: PBM E-score (8-mer binding enrichment) (E-score (-0.5 to 0.5)); higher = stronger / more preferred TF binding
Settings: protein concentration: 100 nM; construct: GST-full length
Outline: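 Bound GST-tagged yeast transcription factors, applied at about 100-200 nM to double-stranded universal all-10-mer Agilent arrays, were detected with fluorescent anti-GST. Scans were normalised with masliner. A modified Wilcoxon-Mann-Whitney statistic, the E-score, was assigned to each ungapped eight-base word pooled with its reverse complement by the Universal PBM Analysis Suite.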

Sequence	PBM E-score
AGTATATA	0.334
CCCCGGGA	0.119
AAATTCCA	0.216
CGCCGGGC	0.286
ACCGAAGT	0.136
CCCGAACA	0.0635
AATGGTAC	-0.00404
CGCCGGCC	0.35
ATCAATGA	0.2
ACCGAACC	0.0575
CCGGTCGA	0.141
TCAAGCCA	-0.0394
ATCCGTAC	0.195
CCGGATGC	0.331
ATATAAAC	0.17
CCTCGGCC	0.257
ACGAAAGC	0.0461
CCCCGAAC	-0.00623
GAGTCGTA	-0.0554
GGGTTAGA	-0.134
CCTTCGGC	0.219
ACGGATAG	0.139
ATCGGCCC	0.113
AGCTGAGG	-0.11
ATGAGTAA	0.0956

Sequence	PBM E-score
GGACCGAC	0.12
AGGAATTA	0.0841
AATACCGG	0.336
AAGAGAAT	0.0316
AAAAATGC	0.143
CGATATTC	0.155
CCCGGCCG	0.371
ATCCTATG	-0.0991
AATATCCC	-0.0444
ATACGGAT	0.196
TCTCCCAA	0.0611
ACGGGAAA	0.159
CCGGGACC	0.342
CGGATCCA	0.263
CAAGTGCC	-0.126
CGGACCAG	0.185
ATCAAGTC	-0.0287
GGGAAAAA	0.123
CCTGGTTC	-0.0462
AATCCGAA	0.0989
CATTCGAG	-0.0644
AAAGATAT	0.0801
ACTAGTGA	-0.172
CAACTAGC	0.0974
TGGTTGAA	-0.0916

Sequence	PBM E-score
AAATATTA	0.206
CAGGCCCA	-0.211
ATGCCCCG	-0.139
ATATGGAT	-0.0237
ATTTCTTC	0.315
GGGGAACA	-0.17
TTCAAAAA	0.228
CCTCGGTA	-0.0209
TCGTGTCA	-0.0881
CGATTCAA	-0.0538
CATCCGGA	0.375
GAGCACCC	-0.141
GTCATTCA	0.0449
CCCCCTTA	-0.348
AACGGATG	0.197
CAGGATAA	-0.0581
ACGGACTC	0.0365
AGTCCGGA	0.429
TAGATGGA	-0.162
ATCACGGC	0.197
CGCCGGAA	0.368
TCTATGCA	0.0433
TTCGGAAA	0.402
GCGCGGCA	0.158
CTGGCTCA	-0.00502

Sequence	PBM E-score
GGAAAAAA	0.304
TATATATA	0.424
GTCTTAAC	-0.122
TCCGCCGA	0.316
AGACCTAA	-0.106
CGGCGATA	0.36
ACGGTAAG	-0.00751
ATTCCTGG	-0.138
CGCCATTC	0.0678
GCGGCTAA	0.186
GCGGGGAA	-0.0187
CAGCCGAA	0.229
AGCCGGAA	0.423
CGGAGTAA	0.313
GAGCCTAA	-0.0836
CCATAACC	-0.184
CGTCCCCA	-0.276
CGGACCGC	0.104
TATTAATA	-0.00461
CAATATTA	0.133
TGACCGAA	0.228
GACTCCGA	-0.0256
CTTCAAGA	0.171
TTGGAAAA	0.134
AGCCCGGG	0.268

Sequence	PBM E-score
CATCGGAA	0.278
CTCCCACA	-0.184
GCCGGGAA	0.331
GCCGAAAA	0.439
CCAAAGCG	-0.0768
ATAATTAT	0.386
CAACGTGC	-0.133
ATTCGATC	0.111
AATATCCG	0.352
ACCGCGGA	0.314
CGGCCGGA	0.402
CCGCGGTA	0.345
CGCAGTGC	-0.204
AGTTCCGA	0.313
CGTTACCC	-0.104
CTCGGCAG	0.31
CGACCGAA	0.273
GCTTGTCC	0.114
AGCCGAGA	0.326
CTTCGGAC	0.325
AAATATCA	0.124
CCTAAAAA	0.105
ATTTATTA	0.216
AACGGATC	0.306
CGGGAAGA	0.315

Sequence	PBM E-score
ATGATAAA	0.271
ACCTCCGT	0.107
CTCTCCGA	0.149
AACGTAAG	-0.122
TACTGTCA	-0.0937
TACGGATA	0.195
ATGGAATA	0.127
AGTGCTTG	-0.109
CTCGGACA	0.306
TAATTATA	0.322
AACACCGC	-0.13
ACCGGACC	0.29
AGTGCCGG	0.337
AACCTATT	-0.139
TAGCTCCA	-0.0638
GCGGTTAA	0.0539
CTGAGTGA	0.24
GCCGGTAA	0.346
ATCACGGA	0.307
TCGCACAA	-0.0958
TGCCGGAA	0.421
ACTTCGGC	0.269
GTCAATAA	0.158
ATGAACAA	0.154
TATTCCCA	0.0619

Sequence	PBM E-score
ATATCACC	0.093
CAAAATTA	0.212
ACAACCCG	0.0761
GCTACTTA	-0.201
CACGGAAA	0.345
GGTCCGCA	0.151
GTCTGGCA	-0.16
AGCCCGGC	0.309
GGTCTATA	-0.16
GCGCGGCC	0.177
CCGCAAAC	0.144
GTACAATA	0.188
GTACCGAA	0.227
AATACCGC	0.0781
CCCCGGAC	0.0445
ATTGCGTC	-0.0563
GAGCCCCA	-0.266
CGGCCGGC	0.42
ACGAATGA	0.189
ACCGCGGC	0.344
ACCGGAGG	0.144
TGTTAACA	0.111
AATGCCGA	0.378
CCACAAGC	-0.273
AAATGATC	-0.0261

Sequence	PBM E-score
CCGGAACC	0.363
TGCGGCAA	0.0333
ATTAGCGC	0.056
ACGGATGA	0.0817
GACACTCA	-0.0521
ACCGGCGA	0.284
AAGGGGTA	-0.351
AGGGGCAT	-0.358
ACCAAAGT	-0.0125
TACCGGCA	0.251
GAATAGGA	0.0511
ATACTCCG	0.321
GCGGCGAA	0.27
CTGCCGGA	0.349
CTGCCGAA	0.297
ATTTTTCG	0.314
CCTGGTAC	-0.0559
GCCGGTAC	0.229
CACCCGGG	0.189
CAGTCTCG	-0.0905
AAGAATTA	0.134
GCGCCGAC	0.206
CAGCCGCC	0.0636
ATAGCTGC	0.0565
AATATTCA	0.037

Sequence	PBM E-score
CGGGGAAA	0.15
CCGGCATA	0.291
TAACAATA	0.158
ACCGAGCA	0.225
ATCCACTC	-0.00405
TGACTACA	-0.022
ACGGAAAA	0.309
ACCTCTAA	0.0296
ATCCGCGC	0.141
GAGATTCC	0.0978
TACTAGTA	0.338
TACCGAAA	0.204
ATGGAGAC	-0.176
GGCATGAC	-0.199
ATTTTTCA	0.169
ACCGCGGG	0.291
GATTCCGA	0.33
CACTGCGA	-0.0568
AAACGGAC	-0.00077
ATTTATCG	0.103
TCCGAAAA	0.264
CACTTTCC	0.021
GCGCGGAA	0.138
AAAACTGT	0.0544
GATTCGGC	0.364

Sequence	PBM E-score
CGGGTATA	0.196
GATCCGAC	0.0808
GATGCCGC	0.106
ACCGTGAG	-0.158
GACGCTTA	-0.148
CGTCCGGA	0.323
GGATAAAA	0.248
CCGCCGTA	0.075
CTTCGGGA	0.171
CCTTGGAA	0.00859
AACTTTCA	0.122
TAACCATA	-0.0927
GCGGAATA	0.205
AGCGGAAA	0.27
ATATTTCG	0.318
ACGGCATC	0.0862
ACTGCAAA	0.0905
CGCGGAAC	0.382
GATTTCGA	0.042
AGTAATAG	-0.00505
TATTCGGA	0.356
GGACGGAA	0.0833
AAGGACAA	0.0335
CCTGCATA	-0.105
CACTCGGC	0.331

Sequence	PBM E-score
ATACTCCC	0.059
CAGATCCC	-0.21
CGGCTAGC	0.24
AGTCTAGG	-0.144
AGAATTGC	-0.134
CCACGGAG	0.0656
ATATTTAA	0.306
AATGCCTG	-0.123
AGCCGCGA	0.133
AGTCGGAA	0.245
ATTTCGCA	0.24
AAGCCCAA	-0.106
AAGGTGTA	-0.105
ATGCCAAA	-0.0656
TCGGTTAA	0.333
GAATATAA	0.085
AAATATAA	0.327
GATTCGTA	0.125
ATTCCGGC	0.393
AAATTATT	0.212
CAGTAGAA	-0.069
TGCAAGCA	-0.0504
CCGGGCCC	0.262
AATAGCGG	0.0178
GATTGCCA	-0.0755

Sequence	PBM E-score
CAAGCCTC	-0.237
AATAGTGT	0.267
AGAAGCTC	0.0486
GGTCCGGA	0.376
GATCCGGC	0.354
GCAGGATA	-0.168
TTCAGAAA	0.0478
GCTCCGTA	0.205
ACTCGGCC	0.121
GCGGACCA	0.243
AAGCGCTT	0.306
ACGCTTTA	-0.0723
ATACGCTA	0.0126
GTCGGATA	0.122
CGGAAGCC	0.211
ACCGAAGC	0.1
ATAATTAC	0.265
CAGCCGCA	-0.134
GGGGGGAC	-0.445
CCGAATTA	0.231
AAAATTTA	0.228
ACGGTTGA	-0.0221
GCCGGACA	0.36
TCAGCAAA	0.158
GCCTGTGA	-0.282

Sequence	PBM E-score
CATTTCGC	0.0218
CTGTGCTA	-0.119
GCCGGCAA	0.424
AGAGGGGA	-0.286
GTTCGGCA	0.368
ACGAATTC	0.113
ATTTTCGC	0.111
AAGCGCTC	0.0112
ATTGGTAG	-0.0488
ACGGGCTG	-0.045
ACGGCGCG	0.232
GTTGGACA	-0.0236
CTCCGAAA	0.266
CAGGATGC	-0.0823
TCGCTAAA	0.0346
AATCCGGC	0.3
GTCCCCGA	-0.142
CGATACCA	-0.0309
ACAGCCGG	0.343
CCGTCCAA	-0.024
AATTCCCG	0.272
ATAAGGTC	-0.0447
AATATTCC	0.342
GAATTATA	0.193
GATCTAGC	-0.195

Sequence	PBM E-score
TGGCGAAA	0.0101
CACTGTCC	0.0762
CCGCTGCG	-0.122
GCTCAAAA	0.199
ATAATTAA	0.323
TCGGATCA	0.31
AGCTACCA	-0.173
AAAACTGC	0.0178
AGCCGGCG	0.372
AGTTCACG	-0.0529
AATTTTAT	0.379
CGGATGAG	0.171
ATGATCAC	-0.0394
ATCACGGG	-0.164
ACGGAACC	0.329
CCGAACAG	0.216
CCGGTACG	-0.00725
ACCGAAAC	0.264
GTTCGGAA	0.402
GACCATCC	-0.237
AACATGGC	-0.317
ATTCGCCC	-0.127
